Source: PubChem BioAssay
The list is not random: actives were taken first. Their share in the collection is about 11%.
PNC assembly inh – inhibitors of perinucleolar compartment assembly; activity change (PNC), negative = inhibition, % at 10 µM; 140,000 tested, 3.1% active; PC3M PTB-GFP, PNC prevalence imaging, 16 h; stronger effect = lower value; AID 2417;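 active means readout at or below -70, meaning at least 70% loss of cells showing the perinucleolar compartment, a nuclear body marking cancer cells; inconclusive means readout between -30 and a set limit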
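Compounds are pinned in duplicate onto adhered PC3M cells stably expressing GFP-tagged PTB and incubated 16 h at 37 C. Cells are then fixed, nuclei stained with Hoechst, and PNC-positive cells counted.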
IMPase inh – membrane-permeable compound that blocks inositol monophosphatase; P97697; CHO-M1 cells, IP1 accumulation, HTRF TR-FRET ratio; inhibition (IP1 accumulation), % at 46.1 µM; 120,000 tested, under 10 active; active means well fitted curve in the direction sought with a large enough effect in the signal ratio, not every such curve was filed as active; inconclusive means small, poorly fitted or top-dose-only effect, or a change in a side signal; inactive means no such curve, though single readings can be large or run the other way; the % refers to the signal ratio;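 further: cells stimulated with carbachol in lithium chloride buffer; higher means more IMPase inhibition seen as more IP1 and lower FRET ratio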
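Seeded CHO-M1 cells were dosed with compound at up to 46 uM, stimulated with carbachol for 30 min, then lysed in IP-One detection reagents. Higher IP1 lowers the TR-FRET signal.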
ALOX12 inhib – 12-hLO (ALOX12) enzyme inhibition | P18054 | purified 12-hLO, xylenol orange hydroperoxide absorbance | Potency, µM (highest dose often 57.1 µM), most hits filed as inhibitors | 150,000 tested, 0.12% active; active means well fitted curve in the direction sought with a large enough effect; inconclusive means small, poorly fitted or top-dose-only effect, or another doubt; inactive means no such curve, though single readings can be large; an effect the other way counts as inactive or inconclusive; further: nearly all actives have a fitted effect of over 55% in size
Target sequence (P18054 whole entry, looked up): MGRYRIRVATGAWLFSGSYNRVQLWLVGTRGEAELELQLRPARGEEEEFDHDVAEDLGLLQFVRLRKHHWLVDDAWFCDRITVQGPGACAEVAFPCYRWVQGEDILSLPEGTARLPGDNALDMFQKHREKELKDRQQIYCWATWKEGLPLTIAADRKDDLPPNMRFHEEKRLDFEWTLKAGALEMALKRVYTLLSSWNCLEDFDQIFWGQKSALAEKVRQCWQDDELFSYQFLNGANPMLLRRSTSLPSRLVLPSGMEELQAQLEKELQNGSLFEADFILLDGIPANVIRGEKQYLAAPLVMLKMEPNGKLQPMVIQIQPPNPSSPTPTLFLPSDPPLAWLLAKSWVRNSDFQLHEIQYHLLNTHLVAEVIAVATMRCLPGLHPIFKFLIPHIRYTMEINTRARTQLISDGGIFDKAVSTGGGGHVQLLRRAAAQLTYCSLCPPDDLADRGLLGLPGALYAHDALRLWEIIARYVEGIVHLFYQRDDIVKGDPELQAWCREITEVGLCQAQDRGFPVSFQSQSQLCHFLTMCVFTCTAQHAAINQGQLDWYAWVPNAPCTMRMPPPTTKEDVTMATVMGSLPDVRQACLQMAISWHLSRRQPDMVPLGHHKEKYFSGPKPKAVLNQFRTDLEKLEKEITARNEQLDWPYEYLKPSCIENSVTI
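Hydroperoxide output read as Fe(III)-xylenol orange absorbance, 573-to-405 nm ratio, after 30 min reaction with 40 uM arachidonic acid. Enzyme: 150 nM purified human 12hLO, 15 min compound preincubation; 25 mM Hepes pH 7.0, room temperature.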
IMPase Li cell – cell-permeable IMPase inhibitors with lithium potentiation; Potency, µM (doses to about 59.4 µM), actives largely listed as inhibitors; CHO-M1 cells, IP1 TR-FRET (IP-One), carbachol + lithium; 210,000 tested, 0.35% active; active means well fitted curve in the direction sought with a large enough effect; inconclusive means small, poorly fitted or top-dose-only effect, or another doubt; inactive means no such curve, though single readings can be large; an effect the other way counts as inactive or inconclusive;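 further: IP1 builds up when IMPase is blocked and the TR-FRET signal falls; nearly all actives have a fitted effect of over 50% in size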
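Steps: plate 2000 CHO-M1 cells per well and culture 16–30 h; add compound and lithium; incubate 30 min, 37C; add d2-IP1 tracer and Eu cryptate anti-IP1 antibody in lysis buffer; read after 10 min at room temperature.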
HPGD block – HPGD (human) dehydrogenase inhibition; P15428; purified HPGD, NADH fluorescence kinetic, PGE2 substrate; Potency, µM, hits mostly inhibitors; 150,000 tested, 4.3% active; AID 894
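20 nM HPGD preincubated 15 min at room temperature with compound in 50 mM Tris-HCl pH 8, 0.01% Tween 20. Started with 1 mM NAD+ and 30 uM prostaglandin E2; NADH fluorescence (360/450 nm) read 5 times over 30-s intervals, last minus first.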
ALDH1A1 inh – ALDH1A1 (human) enzyme inhibition. P00352. Purified ALDH1A1, NADH fluorescence, propionaldehyde substrate. Potency, µM (highest dose often 75.3 µM), hits mostly inhibitors. 220,000 tested, 7.3% active
Large screens that a line does not name were inactive; ! = a repeat was not active. Unless noted, the call rests on the fitted dose curve; in most records, active means well fitted inhibition curve with a large enough effect (not every such curve was filed as active); inconclusive means small, poorly fitted or top-dose-only effect, or another doubt; inactive means no such curve, though single readings can be large or run the other way.

CCC#N	ALDH1A1 inh inconclusive (no result: PNC assembly inh, IMPase inh)
COc1cccc(C(=O)C2CCCN(Cc3ccccn3)C2)c1 (centres undefined)	none (no result: PNC assembly inh, IMPase inh, ALOX12 inhib, HPGD block)
COc1ccccc1/C=C1/C(=N/O)C2CCN1CC2	ALDH1A1 inh 16µM
COc1cc(/C=C2\C(=O)NC(=O)N(c3ccccc3)C2=O)c([N+](=O)[O-])cc1OC	ALDH1A1 inh inconclusive (no result: PNC assembly inh, IMPase inh, ALOX12 inhib, HPGD block)
BrCC(Br)(Br)Br	ALDH1A1 inh 2µM (no result: PNC assembly inh, IMPase inh)
CC(C)(C)c1cc(C#N)cc(Br)c1OP(=O)(Oc1c(Br)cc(C#N)cc1C(C)(C)C)c1ccccc1	none (no result: PNC assembly inh, IMPase inh)
CCCn1c(C)cc(C=O)c1C	ALDH1A1 inh 7.1µM (no result: PNC assembly inh, IMPase inh, ALOX12 inhib, HPGD block)
CCOC(=O)c1ccc(N=Cc2c(O)n(-c3ccc(OC)cc3)c(=S)[nH]c2=O)cc1	ALDH1A1 inh inconclusive (no result: PNC assembly inh, IMPase inh, ALOX12 inhib, HPGD block)
O=C1OC(=O)C2C3CCC(O3)C12 (centres undefined)	none (no result: PNC assembly inh)
O=C(c1ccccc1)[C@H]1[C@H](c2ccccc2[N+](=O)[O-])N1C1CCCCC1 (some centres undefined)	none (no result: PNC assembly inh, IMPase inh)
CC(=O)Oc1c2c(c(CC=C(C)C)c3c1C(=O)C1=CC4CC5C(C)(C)OC(C/C=C(\C)C(=O)O)(C4=O)[C@]15O3)OC(C)(CCC=C(C)C)C=C2 (some centres undefined)	ALOX12 inhib inconclusive, HPGD block 28µM, ALDH1A1 inh inconclusive (no result: PNC assembly inh, IMPase inh)
Cn1c(O)c(/C=N/c2ccccn2)c(=O)n(C)c1=O	PNC assembly inh inconclusive, ALDH1A1 inh inconclusive
CC1(C)C(C=C(Cl)Cl)C1C(=O)OC(C#N)c1cccc(Oc2ccccc2)c1 (centres undefined)	ALDH1A1 inh 25µM! (no result: PNC assembly inh, IMPase inh)
Cn1c(O)c(/C=N/Nc2ccccc2)c(=O)n(C)c1=O	ALDH1A1 inh 10µM (no result: PNC assembly inh, IMPase inh, ALOX12 inhib, HPGD block)
C=C(C)c1ccccc1	none (no result: PNC assembly inh, IMPase inh)
COc1ccc(-c2noc(CN3C(=O)c4ccccc4C3=O)n2)cc1	PNC assembly inh inconclusive, HPGD block 20µM
CCCCCCN=C(C)c1c(O)n(Cc2ccccc2)c(=O)[nH]c1=O	PNC assembly inh -111
ClC(Cl)(Cl)C(Cl)(Cl)Cl	none (no result: PNC assembly inh, IMPase inh)
CC[N+](=O)[O-]	none (no result: PNC assembly inh, IMPase inh)
NC(=O)c1ncn(C2OC(CO)C(O)C2O)n1 (centres undefined)	none (no result: PNC assembly inh, IMPase inh)
O=[N+]([O-])/C=C/c1c(OCc2ccccc2)ccc2ccccc12	HPGD block 16µM
Nn1c(COc2ccc(Cl)cc2)n[nH]c1=S	ALDH1A1 inh 25µM (no result: PNC assembly inh, IMPase inh, ALOX12 inhib, HPGD block)
COC(=O)C(O)(c1ccc(NC(=S)NC(=O)c2ccccc2)cc1)C(F)(F)F (centres undefined)	ALOX12 inhib inconclusive, ALDH1A1 inh 25µM
CCC(C)n1c(C)cc(C(N)=O)c1C (centres undefined)	none (no result: PNC assembly inh, IMPase inh, ALOX12 inhib, HPGD block)
O=C1NC(=O)C(=Cc2ccc(OCCOc3ccc([N+](=O)[O-])cc3)cc2)C(=O)N1	ALDH1A1 inh 18µM (no result: PNC assembly inh, IMPase inh, ALOX12 inhib, HPGD block)
COc1cc2c(cc1O)C(CCc1ccc(Cl)cc1)N(C)CC2 (centres undefined)	none (no result: PNC assembly inh, IMPase inh)
CC(=O)N1CCN(c2ccc([N+](=O)[O-])cc2C=C2C(=O)NC(=O)NC2=O)CC1	none (no result: IMPase Li cell, HPGD block)
C/C(CC(=O)N1CCN(C=O)CC1)=N\NC(=O)c1cccc([N+](=O)[O-])c1	ALDH1A1 inh 25µM (no result: PNC assembly inh, IMPase inh, ALOX12 inhib, HPGD block)
O=C(c1ccco1)N1CCC2(CC1)CN(Cc1ccncc1)C2	ALDH1A1 inh 13µM (no result: PNC assembly inh, IMPase inh)
CN(C)C=O	IMPase Li cell inconclusive (no result: PNC assembly inh, IMPase inh)
NNc1nncn1N	none (no result: PNC assembly inh, IMPase inh)
NC[C@@H](Cc1ccccc1)P(=O)(O)O	none (no result: PNC assembly inh, IMPase inh)
CCOC(=O)c1ccc(-n2c(N)c(C(=O)NCC3CCCO3)sc2=S)cc1 (centres undefined)	PNC assembly inh inconclusive, HPGD block 7.9µM, ALDH1A1 inh 4µM
CCOc1cc(C=C2C(=O)NC(=O)NC2=O)ccc1OS(=O)(=O)c1ccccc1	HPGD block 13µM, ALDH1A1 inh inconclusive
COc1cc(/C=C2/C(=O)N(c3ccccc3)N=C2C)ccc1OS(=O)(=O)c1ccccc1	PNC assembly inh inconclusive, HPGD block 20µM, ALDH1A1 inh inconclusive (no result: IMPase inh)
CN1C(=O)C(=Cc2ccccc2Oc2ccc(Cl)cc2)C(=O)N(C)C1=O	HPGD block 25µM, ALDH1A1 inh inconclusive
c1ccc(-c2cc3c(nc2-c2ccccc2)CCNC3)cc1	none (no result: PNC assembly inh, IMPase inh, ALOX12 inhib, IMPase Li cell, HPGD block)
